Bioassay records: PubChem, National Center for Advancing Translational Sciences (NCATS)
An excerpt weighted towards active compounds, which were near 3.6% of everything screened.
IkB signaling: IkB pathway inhibition in ABC-DLBCL cells; 110,000 compounds, 0.04% hits; Potency, µM (highest dose often 57.1 µM); ABC-DLBCL IkBa-CBG/CBR dual luciferase ratio, 4 h; response scale: scaled: untreated 0%, proteasome inhibitor 100%; AID 445; active = well fitted curve in the direction sought with a large enough effect in the signal ratio, not every such curve was filed as active; inconclusive = small, poorly fitted or top-dose-only effect, or a change in a side signal; the % refers to the signal ratio;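 also: the direction sought is a rising ratio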
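In this assay, an IκBα–CBG68 fusion accumulates when IKK-driven degradation is blocked; native CBR normalizes for cell number. OCI-Ly3 cells were treated 4 h with compound and doxycycline, then green and red light read after Chroma-Glo addition.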
ERK AVP inh: inhibitors of vasopressin-stimulated ERK signaling pathway; 72,000 compounds, 0.99% hits; AID 995; HEK293-V1b, vasopressin-stimulated pERK AlphaScreen; Potency, µM (highest dose often 57.5 µM), most hits filed as inhibitors; also: nearly all actives have a fitted effect of over 55% in size
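HEK293 cells stably expressing V1b receptor, seeded overnight in 1% FBS, were treated with compounds for 30 min at 37C, then stimulated 5 min with 25 nM vasopressin; phospho-ERK read by AlphaScreen SureFire after lysis.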
HEK293 cAMP ctrl: counter-screen for TSHR agonists: cAMP increase in parental HEK293; AID 938; parental HEK293 CNG cAMP sensor, membrane potential fluorescence; Potency, µM (doses to about 57.1 µM), usual class: activators; 73,000 compounds, 2.5% hits; also: nearly all actives have a fitted effect of over 55% in size
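Parental HEK 293 cells stably expressing a modified CNG channel (no TSHR) report cAMP rise as membrane depolarization. Membrane potential dye with 100 uM RO 20-1724 was loaded for 60 min at room temperature, then compound added for 30 min; fluorescence read at 590 nm.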
TSHR agonist: TSH receptor (human) agonism; HEK293-CNG-TSHR cells (CNG channel as cAMP sensor), membrane potential dye, cAMP; AID 926; 73,000 compounds, 0.48% hits; P16473; Potency, µM (top dose mostly 57.1 µM), most hits filed as activators; active = well fitted activation curve with a large enough effect in the main read-out, with a control signal flat, not every such curve was filed as active; inconclusive = small, poorly fitted or top-dose-only effect, or a change in a side signal; inactive = no such curve, though single readings can be large or run the other way; reference of the percent scale not stated here;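 also: the control signal comes from parental cells without the receptor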
Target sequence (P16473 whole entry, looked up): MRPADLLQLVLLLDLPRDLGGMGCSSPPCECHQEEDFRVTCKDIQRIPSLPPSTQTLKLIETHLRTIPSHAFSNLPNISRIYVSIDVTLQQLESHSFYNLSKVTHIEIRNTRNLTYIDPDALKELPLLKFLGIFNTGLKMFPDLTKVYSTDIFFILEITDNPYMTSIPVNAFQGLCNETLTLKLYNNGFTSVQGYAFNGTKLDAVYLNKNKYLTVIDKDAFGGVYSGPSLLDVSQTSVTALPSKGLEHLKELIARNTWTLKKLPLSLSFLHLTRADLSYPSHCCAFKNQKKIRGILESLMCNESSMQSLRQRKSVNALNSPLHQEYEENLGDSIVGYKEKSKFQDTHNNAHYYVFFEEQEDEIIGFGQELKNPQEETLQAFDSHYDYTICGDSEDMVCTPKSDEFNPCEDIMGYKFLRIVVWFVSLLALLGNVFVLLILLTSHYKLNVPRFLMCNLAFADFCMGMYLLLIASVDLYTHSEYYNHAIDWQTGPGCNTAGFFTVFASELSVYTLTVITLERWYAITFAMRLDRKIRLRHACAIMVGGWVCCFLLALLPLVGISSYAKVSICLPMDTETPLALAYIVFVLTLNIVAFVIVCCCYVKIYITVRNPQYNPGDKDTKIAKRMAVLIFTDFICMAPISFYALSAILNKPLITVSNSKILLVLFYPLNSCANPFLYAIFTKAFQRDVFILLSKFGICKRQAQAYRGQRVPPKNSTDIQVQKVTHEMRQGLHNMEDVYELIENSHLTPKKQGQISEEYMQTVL
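HEK 293 cells stably expressing TSHR and a cAMP-gated CNG channel; parental CNG-only cells as counterscreen. Cells preloaded 60 min with membrane potential dye plus 100 uM RO 20-1724, then compound 30 min; fluorescence read at 590 nm.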
CRE Fsk mod: modulators of forskolin-stimulated CRE signaling in CHO cells. Potency, µM (titrated, usually from 38.2 µM), actives largely listed as activators. 71,000 compounds, 2.5% hits. CHO CRE-bla reporter (cAMP response element driving beta-lactamase), forskolin EC10, beta-lactamase ratio; active = well fitted activation curve with a large enough effect in the signal ratio, with a control signal flat, not every such curve was filed as active; inconclusive = small, poorly fitted or top-dose-only effect, or effect the other way, or a change in a side signal; the % refers to the signal ratio
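Modulation of forskolin signalling: compounds in titration series added with EC10 NKH 477 to CHO cells carrying a CRE-driven beta-lactamase reporter, 3 h, 37C. CCF4 FRET ratio (460/530 nm, ex 405 nm) gives %activity and AC50.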
A number is an active result; [ ] = another dose, or the depositor's remark. Unless noted, calls follow the shape of the dose curve; as a rule, active = well fitted curve in the direction sought with a large enough effect; inconclusive = small, poorly fitted or top-dose-only effect, or another doubt; inactive = no such curve, though single readings can be large; an effect the other way counts as inactive or inconclusive.

Results for CCOc1cc(NC(=O)c2cnccn2)c(OCC)cc1NC(=O)c1ccc(OC)cc1 ?
IkB signaling: inactive; ERK AVP inh: inactive; HEK293 cAMP ctrl: inactive; TSHR agonist: inactive; CRE Fsk mod: inactive

How did CCC1Oc2ccc(C)cc2N(CC(=O)N(Cc2ccc3c(c2)OCO3)CC2CCCO2)C1=O (stereo unspecified) do in these assays?
IkB signaling: inactive; ERK AVP inh: inactive; HEK293 cAMP ctrl: 5.01µM; TSHR agonist: inconclusive; CRE Fsk mod: inactive

What do the screens show for `Cc1cc(C)c(S(=O)(=O)Nc2cccc(C(F)(F)F)c2)c(C)c1`?
IkB signaling: inconclusive; ERK AVP inh: inconclusive; HEK293 cAMP ctrl: inactive; TSHR agonist: inactive; CRE Fsk mod: inconclusive

Results for COc1ccc(Cn2c(C3CC3)nc3ccc(NC(=O)c4ccco4)cc3c2=O)cc1 ?
IkB signaling: inconclusive; ERK AVP inh: inactive; HEK293 cAMP ctrl: inactive; CRE Fsk mod: inconclusive

What do the screens show for `CCc1cccc(C)c1NC(=O)Cn1c(=O)n(-c2cccc(C)c2)c(=O)c2c1c1cc(C)ccc1n2C`?
IkB signaling: inactive

Results for CSc1nc(NC(C)(C)C)nc(N2CCOCC2)n1 ?
IkB signaling: inactive; ERK AVP inh: inactive; HEK293 cAMP ctrl: inactive; TSHR agonist: inactive; CRE Fsk mod: 13µM

How did CCC(=O)Nc1cccc(NC(=O)CSc2nnc(C(C)C)n2CC)c1 do in these assays?
IkB signaling: inactive; ERK AVP inh: inactive; HEK293 cAMP ctrl: 13µM; TSHR agonist: inconclusive; CRE Fsk mod: inconclusive

Results for CC1CCN(S(=O)(=O)c2ccc(F)c(C(=O)O)c2)CC1 ?
IkB signaling: inactive; ERK AVP inh: inactive; HEK293 cAMP ctrl: inactive; TSHR agonist: inactive; CRE Fsk mod: inactive

What do the screens show for `CCOc1ccc(NC(=O)C2CCN(C(=O)N3CC(C)Oc4ccc(Cl)cc43)CC2)cc1` (stereo unspecified)?
IkB signaling: inactive

Results for CCCC[C@@H]1C[C@H]1C(NC(=O)c1ccccc1)c1ccc(C(F)(F)F)cc1 (stereo partly specified) ?
ERK AVP inh: inactive; HEK293 cAMP ctrl: 3.2µM; TSHR agonist: inconclusive; CRE Fsk mod: inactive

What do the screens show for `O=C(NCCc1cn2ccccc2n1)c1ccc(Br)o1`?
IkB signaling: inactive; HEK293 cAMP ctrl: inactive; TSHR agonist: inactive; CRE Fsk mod: inconclusive

How did CCOC(=O)CNC(=O)CSc1nc2cccnc2n1C1CCCCC1 do in these assays?
IkB signaling: inactive; ERK AVP inh: inconclusive; HEK293 cAMP ctrl: inactive; TSHR agonist: inactive; CRE Fsk mod: inconclusive

How did Cc1cccc(NC(=O)CSc2nnc(-c3ccccc3)n2N)c1 do in these assays?
IkB signaling: inactive; ERK AVP inh: inactive; HEK293 cAMP ctrl: inactive; TSHR agonist: inactive; CRE Fsk mod: inconclusive

How did COc1ccc(CNC(=O)C(OC(C)=O)c2ccccn2)cc1 (stereo unspecified) do in these assays?
IkB signaling: inactive; ERK AVP inh: inactive; HEK293 cAMP ctrl: 7.9µM; TSHR agonist: inconclusive; CRE Fsk mod: inactive

Results for COc1cc(CN2CCN(c3cccc(Cl)c3)CC2)cc(OC)c1OC ?
IkB signaling: inactive; ERK AVP inh: inactive; HEK293 cAMP ctrl: inactive; TSHR agonist: inactive; CRE Fsk mod: inactive

Results for Cc1ccc(NC(=O)C(=O)NCCc2csc3nc(-c4ccccc4C)nn23)cc1Cl ?
IkB signaling: inactive

How did N#CCSc1nc2scc(-c3cccs3)c2c(=O)n1CCc1ccccc1 do in these assays?
IkB signaling: inactive; ERK AVP inh: inactive; HEK293 cAMP ctrl: inactive; TSHR agonist: inactive; CRE Fsk mod: 2.5µM

Results for CCCCn1c(NC(C)=O)c(C#N)c2nc3ccccc3nc21 ?
IkB signaling: inactive; ERK AVP inh: inactive; HEK293 cAMP ctrl: inactive; CRE Fsk mod: inconclusive

How did COc1cc(C2=NOC(C(=O)NCc3ccc(F)cc3)C2)cc(OC)c1OC (stereo unspecified) do in these assays?
IkB signaling: inconclusive; ERK AVP inh: inactive; HEK293 cAMP ctrl: inactive; TSHR agonist: inactive; CRE Fsk mod: inconclusive

What do the screens show for `Cc1cc(C)n(-c2nc3ccccc3c(=O)n2OCC(=O)Nc2c(C)cccc2C)n1`?
IkB signaling: inactive; ERK AVP inh: inconclusive; HEK293 cAMP ctrl: inactive; TSHR agonist: 13µM; CRE Fsk mod: inconclusive

How did COC(=O)c1ccc(COC(=O)C23CC4CC(CC(O)(C4)C2)C3)o1 do in these assays?
IkB signaling: inactive; ERK AVP inh: inactive; HEK293 cAMP ctrl: inactive; TSHR agonist: 25.1µM; CRE Fsk mod: inactive
